Results reported in ChEMBL document CHEMBL3988442, “University of Dundee, Small-Polar-MMV Screening Library” (2021).
Values joined by “and” are separate entries in the source; they are usually repeats but may differ in a detail not shown here. Equal values may be shown once. Hit rate of the full screen: of about 38,000 compounds, about 1,200 (3.2%) showed an effect of 50% or more. The median lay at about -58%. This excerpt belongs to a sample that is enriched for strong results.

Test system: Plasmodium falciparum
Assay: Calibr Malaria Delayed Death Assay SOP
Format: functional, organism-based
Parameters: scale not given: in the data most compounds retested in dose-response had high values
Conditions: concentration 4.99e-06 (unit not given; other assays of the set use mol/L)

| Structure (SMILES) | Percent Effect [%] | Percent Effect (4.99 µM) |
| --- | --- | --- |
| CN(C)S(=O)(=O)N1CC[C@]2(O)CCN(CCc3cccc(F)c3)C[C@@H]2C1 | 52.04 |  |
| CC(NCCCN1CCCC1=O)c1cc(Br)ccc1F (stereo not given) | 40.27 |  |
| COc1ccc(O[C@H]2COCCN(Cc3c[nH]c4ccccc34)C2)cc1 | -21.41 |  |
| Cc1nccn1Cc1nnc(C2CCCN(Cc3ccncc3)C2)n1C (stereo not given) | -18.97 |  |
| Fc1ccc(C2(NCc3ccccc3)CCOCC2)cc1 | 62.64 |  |
| CCOCC1CN(Cc2ccc(OC)cc2)Cc2nn(CC3CC3)cc21.O=C(O)C(F)(F)F (stereo not given) | -47.96 |  |
| CCN1CCO[C@@H]2CN(S(=O)(=O)c3cccs3)CC[C@@H]2C1.O=C(O)C(F)(F)F | 37.95 |  |
| COc1cccc(CN(C)Cn2nc(C(C)(C)C)ccc2=O)c1 | -38.19 |  |
| O=C(NC1CCNCC1)C1(N2CCCCC2)Cc2ccccc2C1 | 62.66 |  |
| Cn1ccnc1SCCNC1CCN(c2ncccn2)CC1 | -15.99 |  |
| O=C(c1ccco1)N1Cc2nccn2CC(Cn2ncccc2=O)C1 (stereo not given) | -89.1 |  |
| COc1ccc(CN2CCCC2)cc1Oc1ccc2c(c1)CC(CN)O2 (stereo not given) | 87.78 |  |
| CCOCc1nc(N2CCCC2)sc1C(=O)NCc1ccco1 | -71.71 |  |
| COc1ccc(C[C@H]2CN(c3nnc(C)s3)CC[C@H]2OC)cc1.O=C(O)C(F)(F)F | -6.177 |  |
| Cc1c(C)n(CC(O)CN2CCN(CCO)CC2)c2c(Cl)cccc12.Cl (stereo not given) | 88.07 |  |
| COc1ccc(C2OC(COc3ccc(C)cc3)=NN2C(C)=O)cc1 (stereo not given) | -155.6 |  |
| Cc1nc(C)n(CC2CCCN2Cc2ncc(-c3ccccc3)o2)n1 (stereo not given) | 26.63 |  |
| COCCC1(CNC(=O)Nc2ccnc(C)c2)CCCC1 | 72.21 |  |
| CCN(CC)S(=O)(=O)c1ccc(C(=O)NC(C)(C)C)cc1 | -100.9 |  |
| Cc1cc(CC(=O)NC2CCCN(c3ccccc3Cl)C2=O)n[nH]1 (stereo not given) | -141.2 |  |
| O=C(c1scc2c1OCCO2)N1CCOC(Cc2cccc(F)c2)C1 (stereo not given) | -44.17 |  |
| Cc1n[nH]c(SCCNC2CCN(c3nc4ccccc4s3)CC2)n1 | -208.3 |  |
| CC1CCN(CCCNC(=O)c2ccc(N(C)S(C)(=O)=O)cc2Cl)CC1 | -35.22 |  |
| Cc1ccc(N2CCC3(CCN(Cc4nccs4)CC3)CC2)nn1 | -7.428 |  |
| CCC(NC(=O)CC(F)(F)F)c1ccccc1OCC(=O)N1CCCC1 (stereo not given) | 15.61 |  |
| CSCC(=O)N(Cc1ccccn1)Cc1ccccc1C | -232.7 |  |
| COCC(O)CNC(=O)c1cc(COc2ccc3c(c2)CCCC3)on1 (stereo not given) | -3.069 |  |
| CCCn1cc(-c2cc(C(=O)N(C)C)c3ccc(C)cc3n2)cn1 |  | -45.66% and -43.3% |
| CN1CCC(CCNC(=O)N2CCN(Cc3ccon3)CC2)CC1 | -51.38 |  |
| Cc1c(C(=O)NC2=NCCS2)cnn1-c1ccc(Cl)cc1 | -71.42 |  |
